Assay results published in ChEMBL document CHEMBL4296182, “CO-ADD screening of NIH NCI Diversity Set V”.
For part of these data: Results with a measured potency or affinity are listed apart.

Tests used:
Staphylococcus aureus = test: Antibacterial activity against Staphylococcus aureus MRSA ATCC 43300 (CO-ADD:GP_020); MIC in CAMBH media using NBS plates, by Resazurin F(560/590); format: functional; details: Concentration 20 uM, ASSAY_TEST Inhibition of Bacterial Growth, detection method Resazurin, Fluorescence (ex560/em590), MEDIA CAMHB, plate type 384well, CORNING #3640, time 18 hr
Acinetobacter baumannii = test: Antibacterial activity against Acinetobacter baumannii ATCC 19606 (CO-ADD:GN_034); MIC in CAMBH media using NBS plates, by Resazurin F(560/590); format: functional; details: Concentration 20 uM, ASSAY_TEST Inhibition of Bacterial Growth, detection method Resazurin, Fluorescence (ex560/em590), MEDIA CAMHB, plate type 384well, CORNING #3640, time 18 hr
Escherichia coli = test: Antibacterial activity against Escherichia coli ATCC 25922 (CO-ADD:GN_001); MIC in CAMBH media using NBS plates, by Resazurin F(560/590); format: functional; details: Concentration 20 uM, ASSAY_TEST Inhibition of Bacterial Growth, detection method Resazurin, Fluorescence (ex560/em590), MEDIA CAMHB, plate type 384well, CORNING #3640, time 18 hr
Klebsiella pneumoniae = details: Concentration 20 uM; ASSAY_TEST Inhibition of Bacterial Growth; detection method Absorption (OD600); MEDIA CAMHB; plate type 384well; NBS; CORNING #3640; time 18 hr
Candida albicans = details: 20 µM
Cryptococcus neoformans = details: Concentration 20 uM; ASSAY_TEST Inhibition of Fungal Growth; detection method Resazurin; Absorption (OD600-OD570); plate type 384well; NBS; CORNING #3640

| SMILES | Inhibition (Staphylococcus aureus) [%] | Inhibition (Acinetobacter baumannii) [%] | Inhibition (Escherichia coli) [%] | Inhibition (Klebsiella pneumoniae) [%] | Inhibition (Candida albicans) [%] | Inhibition (Cryptococcus neoformans) [%] |
| --- | --- | --- | --- | --- | --- | --- |
| CCN(CC)CCNC(=O)c1ccc(NCN2C(=O)NC(c3ccccc3)(c3ccccc3)C2=O)cc1 | 12.78 | -11.12 | 11.42 | 8.03 | 1.74 | -3.88 |
| c1ccc(NN(Cc2ccncc2)c2ccccc2)cc1 | -5.2 | -18.1 | 6 | 7.57 | 0.97 | -6.08 |
| O=C1c2ccccc2C(=O)N1c1nc[nH]n1 | 4.45 | -18.59 | 12.38 | 0.02 | -0.21 | -4.67 |
| CC(=O)c1c(O)c(C)c(O)c2c1OC1=CC(=O)/C(=C(/C)N)C(=O)C12C (stereo not given) | -3.02 | 6.34 | 8.14 | 14.26 | 6.96 | -10.35 |
| C1=Cc2ccccc2Nc2ccccc21 [IMINOSTILBENE] | -1.85 | -14.24 | 12.01 | 3.59 | 3.51 | -15.72 |
| O=C1CCC(c2ccccc2)(c2ccccc2)CC1 | -6.5 | -6.38 | 1.3 | -0.79 | -1.35 | -9.68 |
| O=C(c1cccnc1)N1CCN(c2ccccc2Cl)CC1 | 7.8 | -13.63 | 10.26 | 11.81 | 2.66 | -13.57 |
| CC(C)C(=O)c1ccc(O)c(O)c1 | -0.55 | -3.52 | -12.2 | 9.02 | 3.31 | 21.92 |
| NS(=O)(=O)c1ccc(NC(=S)NC(=O)c2ccco2)cc1 | 17.92 | 4.84 | 10.07 | 4.06 | 1.47 | -12.16 |
| CC(=O)OC1COC(OC(C)=O)CO1 (stereo not given) | -14.46 | -1.98 | -12.48 | 0.6 | -0.61 | 10.42 |
| Cc1[nH]c(=O)n(C(C)C)c(=O)c1Br | 12.85 | -11.08 | 12.66 | 5.3 | 0.37 | -6.73 |
| Nc1ccccc1SC1CC(=O)N(c2ccccc2Cl)C1=O (stereo not given) | -6.84 | 10.38 | -12.68 | 6.14 | 15 | -0.17 |
| COC(=O)Nc1csc2c1NC(=O)CCCC2 | 9.05 | -9.14 | 10.25 | 10.74 | 1.85 | -7.13 |
| CC(=O)OCCn1c2nc(=O)[nH]c(=O)c-2nc2cc(C)c(C)cc21 | -0.64 | -11.64 | 4.08 | 3.5 | -0.26 | -7.97 |
| O=C(c1ccccc1)c1ccc[nH]1 | -0.8 | -3.74 | -15.34 | 11.78 | 2.09 | 18.91 |
| O=C(Nc1ccc(Cl)c(Cl)c1)Nc1ccccc1O | -10.29 | 0.1 | -13.39 | 5.08 | 3.05 | 15.14 |
| Cc1ccc(Nc2ccc(N)cc2S(=O)(=O)O)cc1 | 11.37 | 8.99 | -1.31 | 9.09 | 3.65 | -9.37 |
| O=C(NC(=S)Nc1ccccn1)c1ccccc1 | -7.14 | -16.09 | 5.5 | 8.04 | 10.1 | -15.94 |
| C(=C\c1ccc(/C=C/c2ccccc2)nn1)/c1ccccc1 | 12.1 | 11.6 | 2.44 | 18.32 | 0.82 | -5.49 |
| CC(C)N(C(=O)c1cccc([N+](=O)[O-])c1)C(C)C | 9.59 | -13.76 | 4.26 | 0.52 | 0.26 | -4.03 |
| CC(C)(C)N=C(S)NC(C)(C)C | 10.55 | -9.16 | 4.33 | 8.8 | 1 | -0.12 |
| COc1ccc(-c2cc(-c3ccccc3)c(-c3ccccc3)nn2)cc1 | -3.16 | 8.32 | 6.8 | -1.34 | 2.55 | -12.46 |
| COc1cc2c(NCCCCCO)ncnc2c(OC)c1OC | 13.68 | 10.53 | 6.4 | 13.53 | 0.91 | -4.07 |
| Cn1c(=O)c2c(nc(Cc3ccccc3)n2C)n(C)c1=O | 3.97 | 12.97 | -5.53 | 15.33 | 4.11 | -7.23 |
| CC(=O)c1cc2c(cc1C)CCCC2(C)C | 18.6 | -15.87 | 11.58 | 0.53 | -0.44 | -7.49 |

| SMILES | Inhibition (Staphylococcus aureus) [%] | Inhibition (Acinetobacter baumannii) [%] | Inhibition (Escherichia coli) [%] | Inhibition (Klebsiella pneumoniae) [%] | Inhibition (Candida albicans) [%] | Inhibition (Cryptococcus neoformans) [%] |
| --- | --- | --- | --- | --- | --- | --- |
| O=C1OC(CN(Cc2ccccc2)Cc2ccccc2)CN1/N=C/c1ccc([N+](=O)[O-])o1 (stereo not given) | -19.95 | -14.51 | 10.29 | 6.15 | 10.5 | -4.47 |
| Cn1ncc2c(Sc3ccc(Cl)cc3)ncnc21 | -1.32 | 15.79 | -1.92 | 2.06 | 4.47 | -10.69 |
| O=C1OCC/C1=C\NCCCCCCCCN/C=C1\CCOC1=O | -2.67 | 17.83 | 3.41 | 9.43 | 0.08 | -12.67 |
| COC(=O)c1ccc(C(=O)OC)c(O)n1 | 3.27 | 9.07 | 2.76 | 7.35 | 0.7 | -5.98 |
| Nc1nc(SCc2ccccn2)c2ncn(C3OC(CO)C(O)C3O)c2n1 (stereo not given) | 6.83 | 2.95 | 4.84 | 10.89 | -1.39 | -4.63 |
| Cc1cccn2c(S)nnc12 | 10.19 | -5.53 | 13.03 | 17.76 | 5.89 | -6.48 |
| CC(=O)Nc1ccc(S(=O)(=O)N=S(C)C)cc1 | 11.09 | 5.41 | 5.54 | 15.05 | 3.87 | -12.86 |
| Cn1ncc2c(Nc3ccccc3Cl)nc(Cl)nc21 | 11.91 | 12.64 | 1.79 | 7.78 | 7.2 | -6.78 |
| COc1ccn(C2CCCCO2)c(=O)n1 (stereo not given) | 1.35 | -10.23 | 3.33 | 6.04 | 0.65 | -5.3 |
| O=C(O)Cc1sc(O)nc1O | 3.49 | -13.46 | 1.48 | 28.66 | 28.5 | -2.77 |
| c1ccc2[nH]c(CCCCCc3nc4ccccc4[nH]3)nc2c1 | 5.94 | 0.02 | -19.74 | 9.39 | 4.8 | 17.08 |
| c1ccc2sc(SCSc3nc4ccccc4s3)nc2c1 | -0.38 | -17.15 | 3.51 | 4.08 | 12.5 | -13.87 |
| Nc1ccc(/N=N/c2ccc(O)cc2)c(N)n1 | -3.88 | -10.7 | 0 | 0.93 | 0.86 | -14.36 |
| COc1cccc2c1C(CO)N1C(C#N)C3CC(C(=O)O)C(C1C2)N3C (stereo not given) | 14.9 | -10.77 | -1.99 | 21.32 | 4.33 | -4.3 |
| CC(=O)Oc1c(C)c(OC(C)=O)c2c(c1C(C)=O)OC1CC(=O)C(C(C)=O)=C(O)C21C (stereo not given) | 13.8 | -11.04 | 18.15 | 8.45 | 3.77 | -8.61 |
| S=C1N(c2ccccc2)CN(C2CCCCC2)CN1c1ccccc1 | 0.84 | 12.71 | -2.84 | 1.62 | 3.07 | -5.37 |
| C[C@H](CCC(=O)O)[C@H]1CC[C@@]2(C)[C@@H]3C(=O)C[C@H]4C(C)(C)[C@@H](O)CC[C@]4(C)[C@H]3C(=O)C[C@]12C | 2.14 | -2.92 | -3.17 | 11.41 | -2.24 | -2.42 |
| NNC(=O)CNC(=O)Nc1nnc(S)s1 | 1.09 | 15.79 | -4.75 | 16.78 | 2.5 | -8.13 |
| Nc1n[nH]c(CO)n1.O=C(O)CO | 4.42 | -8.74 | 3.45 | 8.84 | 0.2 | -5.13 |
| CCCNC(=O)Nc1ccc(C)cc1C | 1.69 | 10.44 | -6.23 | 17.61 | 5.41 | -2.02 |
| CCCCNCC1CCCO1 (stereo not given) | 9.4 | -3.42 | 8.45 | 9.23 | -0.1 | -3.66 |
| Cc1ccc(Cl)cc1NC(=O)c1cc2ccccc2cc1O | 5.29 | -8.92 | 15.86 | 12.1 | 4.11 | -7.39 |
| C=CCNC(S)=NCC | 0.32 | -1.02 | 11.35 | 13 | 0.61 | -1.87 |
| O=C(/C=C/c1ccccc1)CC(c1ccccc1)N1CCOCC1 (stereo not given) | 13.93 | 0.36 | -4.09 | 21.53 | 12.7 | -9.56 |
| N#C/C(=C\c1cc(O)c(O)c(O)c1)C(N)=O | -3.49 | 6.06 | 5.21 | 9.86 | 5.49 | -11.36 |
